PBM binding z-score data for 40 sequences are collected here from the supplement of paper PMC6555819.

This test concerns PXR:RXRa (NR concentration 270 nM, RXRa partner concentration 90 nM). As to the kind of experiment: PBM binding z-score (relative to random genomic background probes); higher = stronger binding; sequences stand for … in GC…GCGATTGACAGCGTAGAATGAAGG
In a few lines:
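Scanned fluorescence from custom Agilent 4×180K protein-binding microarrays was regression-normalized. Binding z-scores use random background probes as reference. Ligand-free nuclear receptor dimers were incubated on the arrays for 1 h and detected with antibodies against each partner (one per run).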
As to ACTATTAGTTGAGAAGAGGGCAACCGATAGGTTG, the PBM binding z-score turned out to be 0.779. Next, CGAACTAGGTCTGAACAGGACAGTGAAGGATGAT: -0.688; CCGAGTAGGTTATGGGGCATTCCGGCAACGGTGA: -0.218. Next, GCTCGGATGACAAGGTCAGAGCTTTGTCCGTAGA: 1.51; CGAACTAGGTCAAAGGTCAAAGTCGAGCCAACCA: 7.09. Sequence GCGACTGGTGCATCAGCAGGTTACCATAACTTAA displayed a PBM binding z-score of -0.248. TCTAGTTGGTCACGGAGGTCACACACGACGGGTA: the PBM binding z-score is 4.41. For GTTGCTAGGTCAGGTTGGTCAGCTAACGGGTACG, the PBM binding z-score was 0.651. Sequence TCGTGTAGATCAGCAGGTTAAGAAAGCTGGCCAA returned a PBM binding z-score of -0.0142. GCTGGCAGGCCATTTGGGTCACTCAATGACGGGC returned a PBM binding z-score of 0.654. As to TGAATCAGGTTATAAGATCAGGGAACGTTGCAAA, the PBM binding z-score is -0.146. Take AGCATGAGGTTATACGTAGATCAGGGAAGAAAGT: the PBM binding z-score amounted to 0.995. Under CCTAGCAGGCCAATTTGGGTCACTCAAGGCTTGA stands 1.12; under GATACAGGGTCAAGACCAGAGTACGCGTATTGAT, 3.34; under TCTCGGAGGACACGAAGGACAGAGCTTTCCAGAG, -0.352. Next, CCGACTGGGCCACGAAAGGTCATTGATTCAGTGA: 5.17.

As for ATCGAAAGGTCGAAGGTTAGTATACCCACCCGAA, the PBM binding z-score was found to be 3.34.

As for TGAATGACGTTATAAGATCAGGGAACGTTGCAAA, the PBM binding z-score was -0.0188.

In turn, AGAATGAGGCTACCAAAGATCAGGGAAACGCTTG gave a PBM binding z-score of -0.51.

Regarding CAAACTAGGTCAAGGTCATAGTCGGTTTGTGCCA, the PBM binding z-score was 5.2. Under TCACGGAGGACACGAAAGGTCAGAGCTCGACATC stands 4.03. As to ACTAGCAGGCCAGGTTTGGGTCACTCAAACAAAG, the PBM binding z-score was determined as 0.351. In the case of TAGCCTAGGTCATGGGCCAGTAGACCACGCGAAC, the PBM binding z-score stood at 1.5. In turn, CCCTACGGGTCACTGACAGGTTATAGCATTTGGA had a PBM binding z-score of 3.54. Under GATACAGGGTCAACGCCAGAGTACGCGTATTGAT stands 4.11; under ACAGACAGGTGACGAAGGTAACTCAGGCTATCAT, -0.208. Sequence TCAGACAGGTGGAGGTAACTCAGGTACGCAGTCG displayed a PBM binding z-score of 0.506.

Take TCTATTAGTTGATTAGGGCAGCCGAAACAGCGGA: the PBM binding z-score was 0.355.

In turn, GCTAGCAGGCCATTTGGGACACTCAATGACGGGC returned a PBM binding z-score of -0.714.

As to TAGCCTAGGTCATGCAGGCCAGTATAGTGTCGGC, the PBM binding z-score amounted to 1.77. Under TCTTGTAGATCAAGCAGGTTAATAAAGCCTGAGT stands 0.447; under CTCCAAAGGTCGTGCTCAGGTGAGTATACCAAAC, 3.53; under GCTGCTAGGTCCACTGATGGTCAGCTAAAGCTCG, -0.525. As for ATATGTAGCTTATCGGGTCATTCAGTTTGCGCAT, the PBM binding z-score turned out to be 3.2. In the case of CCTCGGAGGACAGTAGGTCAGAGCTGTCCGCTTT, the PBM binding z-score came to 0.0704.

The sequence AGAATGAGGTTATAAAGATCAGGGAATTGCGGTC came in with a PBM binding z-score of 1.2. Under GCTTGTAGATTAAGGTTAAGAAAGACTAAGCTAA stands 0.375; under CGTCAAAGTTCAATGTAACGTAACAGAAAGCAGC, 4.03.

With TCTATTAGTTGATAAGGGCAACCGAAACAGCGGA, the PBM binding z-score was 0.671. Take GCTAGTTGGTCAGTAAAAGGTCACAGACCGGTCG: the PBM binding z-score is 4.92.
